“And” between values parts separate entries of the source, which are not always exact repeats. Equal values may be shown once. Inconclusive results are not listed. Some structures have more than one record in an assay (separate samples or runs), and their calls can disagree. The source made the active and inactive calls. Unless noted, calls follow the shape of the dose curve; as a rule, active = well fitted cell-killing curve with a large enough effect in the repeat runs; inconclusive = weak or mixed curves, or effect the other way; inactive = flat fitted curve, though single readings scatter.
Assay: Nuclear factor erythroid 2-related factor 2/antioxidant responsive element (Nrf2/ARE) small molecule agonists: qHTS cell viability counter screen in human keratinocytes (AID 1919968); also: nearly all actives have a fitted effect of over 55% in size
Details: KeratinoSens HaCaT ARE cells viability, CellTiter-Fluor, 24 h; series mostly up to 92.4 µM; activity change, negative = cytotoxicity: at the top concentration
How it was run: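 HaCaT ARE reporter line, 1,500 cells/well; 5 h settle, 37 C/5% CO2; cpd in DMSO pinned; 23 h exposure; CellTiter-Fluor, 1 h; fluorescence.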
% is scaled to controls: 0 for no effect and ±100 for the full control effect; potency is read from the fitted curve at half-maximal effect.

Row | SMILES | Potency | activity change, negative = cytotoxicity
1 | S=C(NC1CCCCC1)NC1CCCCC1 | 26.8 µM (active) and 24.3 µM (active) | –
2 | O=c1cc(-c2ccccc2)oc2ccccc12 | inactive and 13.6 µM (active) | –
3 | CC(C)(N=C=O)c1cccc(C(C)(C)N=C=O)c1 | – | -11.2% (inactive)
4 | Nc1cccc(N)n1 | inactive | –
5 | O=S(=O)(Oc1ccc(Cl)cc1Cl)c1ccccc1 | inactive | –
6 | C[N+](C)(C)CC(O)CCl (stereo not drawn) | – | 1.84% (inactive)
7 | Cn1sccc1=O | 43.3 µM (active) and 13.7 µM (active) | –
8 | NCCNCCNCCNCCN | inactive | –
9 | COc1ccc(N)c(C)c1 | inactive | –
10 | O=C(O)c1ccc(C(=O)O)c(C(=O)O)c1 | inactive | –
11 | CCCCCCCCCCCC(=O)N(C)CC(=O)O | inactive | –
12 | CCC(C)NC(N)=O (stereo not drawn) | – | 2.21% (inactive)
13 | CC(=O)OC1CC(C)OC(C)O1 (stereo not drawn) | inactive | –
14 | CC(C)CC(C)O (stereo not drawn) | inactive | –
15 | COCc1ccc(COC)cc1 | – | 0.975% (inactive)
16 | CCCCNc1ccccc1 | – | -0.299% (inactive)
17 | CCCCC(CC)COC(C)=O (stereo not drawn) | inactive | –
18 | O=C1CCCCC1 | inactive | –
19 | CCC(C)c1ccccc1O (stereo not drawn) | inactive | –
20 | Cc1cccc(C)c1[N+](=O)[O-] | – | 4.74% (inactive)

Row | SMILES | Potency | activity change, negative = cytotoxicity
21 | N#Cc1ccc(C2CCCc3cncn32)cc1 (stereo not drawn) | – | 1.43% [at 42.5 µM] (inactive)
22 | CC(=O)OC/C=C(\C)CC/C=C(\C)CCC=C(C)C | inactive | –
23 | O=C1CCC(=O)O1 | – | -2.07% (inactive)
24 | CS(=O)(=O)c1ccc(Cl)cc1 | inactive | –
25 | Cc1cccnc1 | inactive | –
26 | CS(=O)(=O)O | – | -0.918% (inactive)
27 | CNCCS(=O)(=O)O | – | -1.46% (inactive)
28 | NC(=Nc1ccccc1)Nc1ccccc1 | inactive | –
29 | O=C(O)c1ccccc1C(c1ccc(O)cc1)c1ccc(O)cc1 | inactive | –
30 | CN1Cc2c(N)cccc2C(c2ccccc2)C1 (stereo not drawn) | inactive | –
31 | CO[C@H]1C=CO[C@@]2(C)Oc3c(C)c(O)c4c(O)c(c(/C=N/N5CCN(C)CC5)c(O)c4c3C2=O)NC(=O)/C(C)=C\C=C[C@H](C)[C@H](O)[C@@H](C)[C@@H](O)[C@@H](C)[C@H](OC(C)=O)[C@@H]1C | – | -22.9% [at 42.5 µM] (inactive)
32 | C[n+]1ccn(CCO)c1 | inactive | –
33 | CCOC(=O)c1c(C)n(C)c2ccc(O)cc12 | – | -17.4% [at 42.5 µM] (inactive)
34 | CC1=CC[C@@H]2C[C@H]1C2(C)C | – | -0.0198% [at 19 µM] (inactive)
35 | c1ccc2c(c1)-c1cccc3c1c-2cc1ccccc13 | inactive | –
36 | C=CC(=O)NCOCCCC | inactive | –
37 | O=[N+]([O-])c1ccc2nc[nH]c2c1 | inactive | –
38 | CCCCCCCO | inactive | –
39 | CCCCCCCCCCCCCCCCCCOCC(O)CO (stereo not drawn) | – | -0.345% [at 42.5 µM] (inactive)

Assay: Nuclear factor erythroid 2-related factor 2/antioxidant responsive element (Nrf2/ARE) small molecule agonists: luciferase reporter gene qHTS assay in human keratinocytes (AID 1919969; calls by dose curve; also: nearly all actives have a fitted effect of over 35% in size)
Details: KeratinoSens HaCaT ARE-luciferase, luminescence, 24 h; series mostly up to 92.4 µM; activity, positive = activation: at the top concentration

Row | SMILES | Potency | activity, positive = activation
40 | S=C(NC1CCCCC1)NC1CCCCC1 | 15.1 µM (active) | –
41 | O=c1cc(-c2ccccc2)oc2ccccc12 | 4.86 µM (active) and 2.16 µM (active) | –
42 | CC(C)(N=C=O)c1cccc(C(C)(C)N=C=O)c1 | inactive | –
43 | Nc1cccc(N)n1 | inactive | –
44 | O=S(=O)(Oc1ccc(Cl)cc1Cl)c1ccccc1 | 69.8 µM (active) | –
45 | C[N+](C)(C)CC(O)CCl (stereo not drawn) | – | 1.53% (inactive)
46 | Cn1sccc1=O | 13.7 µM (active) and 6.86 µM (active) | –
47 | NCCNCCNCCNCCN | inactive | –
48 | COc1ccc(N)c(C)c1 | – | 4.17% (inactive)
49 | O=C(O)c1ccc(C(=O)O)c(C(=O)O)c1 | inactive | –
50 | CCCCCCCCCCCC(=O)N(C)CC(=O)O | – | 0.794% [at 8.39 µM] (inactive)
51 | CCC(C)NC(N)=O (stereo not drawn) | – | -1.06% (inactive)
52 | CC(=O)OC1CC(C)OC(C)O1 (stereo not drawn) | inactive | –
53 | CC(C)CC(C)O (stereo not drawn) | – | 5.05% (inactive)
54 | COCc1ccc(COC)cc1 | – | -8.58% (inactive)
55 | CCCCNc1ccccc1 | – | 2.54% (inactive)
56 | CCCCC(CC)COC(C)=O (stereo not drawn) | – | -1.66% (inactive)
57 | O=C1CCCCC1 | inactive | –
58 | CCC(C)c1ccccc1O (stereo not drawn) | inactive | –
59 | Cc1cccc(C)c1[N+](=O)[O-] | – | -4.19% (inactive)

Row | SMILES | Potency | activity, positive = activation
60 | N#Cc1ccc(C2CCCc3cncn32)cc1 (stereo not drawn) | – | -9.82% [at 42.5 µM] (inactive)
61 | CC(=O)OC/C=C(\C)CC/C=C(\C)CCC=C(C)C | inactive | –
62 | O=C1CCC(=O)O1 | – | -5.03% (inactive)
63 | CS(=O)(=O)c1ccc(Cl)cc1 | – | 1.3% (inactive)
64 | Cc1cccnc1 | inactive | –
65 | CS(=O)(=O)O | – | -8.68% (inactive)
66 | CNCCS(=O)(=O)O | – | 2.08% (inactive)
67 | NC(=Nc1ccccc1)Nc1ccccc1 | 19.3 µM (active) and inactive | –
68 | O=C(O)c1ccccc1C(c1ccc(O)cc1)c1ccc(O)cc1 | inactive | –
69 | CN1Cc2c(N)cccc2C(c2ccccc2)C1 (stereo not drawn) | inactive | –
70 | CO[C@H]1C=CO[C@@]2(C)Oc3c(C)c(O)c4c(O)c(c(/C=N/N5CCN(C)CC5)c(O)c4c3C2=O)NC(=O)/C(C)=C\C=C[C@H](C)[C@H](O)[C@@H](C)[C@@H](O)[C@@H](C)[C@H](OC(C)=O)[C@@H]1C | inactive | –
71 | C[n+]1ccn(CCO)c1 | inactive | –
72 | CCOC(=O)c1c(C)n(C)c2ccc(O)cc12 | – | 5.61% [at 42.5 µM] (inactive)
73 | CC1=CC[C@@H]2C[C@H]1C2(C)C | – | -20.3% [at 19 µM] (inactive)
74 | c1ccc2c(c1)-c1cccc3c1c-2cc1ccccc13 | 23.8 µM (active) and 21.7 µM (active) | –
75 | C=CC(=O)NCOCCCC | inactive | –
76 | O=[N+]([O-])c1ccc2nc[nH]c2c1 | inactive | –
77 | CCCCCCCO | inactive and 61.1 µM (active) | –
78 | CCCCCCCCCCCCCCCCCCOCC(O)CO (stereo not drawn) | – | 1.16% [at 42.5 µM] (inactive)
